# From PubChem BioAssay (Tox21)
# Values joined by “and” are separate entries in the source; they are usually repeats but may differ in a detail not shown here. Identical values can stand only once. Inconclusive results are not listed. A call without a number means that no potency is given here. The source holds several records for some structures; these can differ, active in one and inactive in another. Active and inactive are the calls of the source. Unless noted, calls come from the whole dose curve.
# Assays:
# [1] = qHTS assay to identify small molecule antagonists of the sonic hedgehog signaling (Shh) pathway (AID 1259369); note: nearly all actives have a fitted effect of over 45% in size; note: potency is the fitted concentration of half-maximal effect
# In short: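 NIH/3T3 stable Gli1-Luc clone, 2,000 cells/well, 4hr settle; cpd + conditioned medium 24hr; Luc reagent 30min RT; luminescence.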
# [2] = target: Estrogen receptor beta (Homo sapiens) (UniProt Q92731); assay: qHTS assay to identify small molecule agonists of the estrogen receptor beta (ER-beta) signaling pathway (AID 1259377; active = well fitted activation curve with a large enough effect in the signal ratio in the repeat runs, not every such curve was filed as active; the % refers to the signal ratio)
# Estrogen receptor beta (Homo sapiens), sequence (Q92731 whole entry, looked up): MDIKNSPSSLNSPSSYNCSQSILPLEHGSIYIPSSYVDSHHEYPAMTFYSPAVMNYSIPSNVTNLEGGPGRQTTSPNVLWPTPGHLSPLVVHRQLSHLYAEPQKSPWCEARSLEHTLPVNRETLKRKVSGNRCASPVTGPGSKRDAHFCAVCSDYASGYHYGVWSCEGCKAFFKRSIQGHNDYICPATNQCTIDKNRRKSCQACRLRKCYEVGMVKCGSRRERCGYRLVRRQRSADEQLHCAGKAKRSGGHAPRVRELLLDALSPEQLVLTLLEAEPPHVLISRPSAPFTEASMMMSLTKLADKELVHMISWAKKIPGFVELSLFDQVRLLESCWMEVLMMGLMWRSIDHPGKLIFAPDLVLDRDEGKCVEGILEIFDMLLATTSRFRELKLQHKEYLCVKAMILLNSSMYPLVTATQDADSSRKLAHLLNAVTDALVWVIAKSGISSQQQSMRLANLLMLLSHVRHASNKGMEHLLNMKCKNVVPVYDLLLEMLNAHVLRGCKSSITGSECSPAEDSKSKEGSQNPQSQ
# In short: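 Ratiometric beta-lactamase FRET read-out came after 2 h substrate loading at room temperature. It followed 16 h compound treatment at 37C of GripTite HEK293T cells carrying a UAS-bla reporter, plated in 2% charcoal-stripped FBS medium.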
# [3] = target: Estrogen receptor beta (Homo sapiens) (UniProt Q92731); assay: qHTS assay to identify small molecule antagonists of the estrogen receptor beta (ER-beta) signaling pathway (AID 1259378; active = well fitted inhibition curve with a large enough effect in the signal ratio in the repeat runs, not every such curve was filed as active; the % refers to the signal ratio; note: potency is the fitted concentration of half-maximal effect)
# In short: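 ER-beta-UAS-bla HEK293T (GripTite) cells in 2% charcoal-stripped FBS medium were preincubated 6 hr at 37C, dosed with compound, then stimulated with 1 nM E2 (final) for 16 hr; beta-lactamase reporter read by B/G FRET fluorescence after 2 hr substrate loading.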
# [4] = qHTS assay to identify small molecule agonists of the androgen receptor (AR) signaling pathway in the presence of an antagonist - cell viability counter screen (AID 1259379; active = well fitted curve in the direction sought with a large enough effect in the repeat runs; an effect the other way counts as inactive or inconclusive; note: nearly all actives have a fitted effect of over 25% in size; note: potency is the fitted concentration of half-maximal effect)
# In short: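 MDA-kb2 viability measured by CellTiter-Fluor fluorescence in the same wells as the luciferase signal; nilutamide 3.0uM final; 15-point compound titration; 16 hr at 37C.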
# [5] = qHTS assay to identify small molecule agonists of the estrogen receptor beta (ER-beta) signaling pathway - cell viability counter screen (AID 1259380; active = well fitted curve in the direction sought with a large enough effect in the repeat runs; an effect the other way counts as inactive or inconclusive; note: nearly all actives have a fitted effect of over 30% in size; note: potency is the fitted concentration of half-maximal effect)
# In short: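 Measured: luminescence from CellTiter-Glo after 30 min at room temperature, added to wells already read for the LiveBLAzer FRET reporter (2 hr substrate); ER-beta-UAS-bla HEK293T cells had 16 hr compound treatment at 37C, 5% CO2.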
# [6] = target: Estrogen receptor (Homo sapiens) (UniProt P03372); assay: qHTS assay to identify small molecule agonists of the estrogen receptor alpha (ER-alpha) signaling pathway in the presence of an antagonist (AID 1259383); note: nearly all actives have a fitted effect of over 15% in size; note: potency is the fitted concentration of half-maximal effect; for activation: top concentration of the series differs between compounds
# Estrogen receptor (Homo sapiens), sequence (P03372 whole entry, looked up): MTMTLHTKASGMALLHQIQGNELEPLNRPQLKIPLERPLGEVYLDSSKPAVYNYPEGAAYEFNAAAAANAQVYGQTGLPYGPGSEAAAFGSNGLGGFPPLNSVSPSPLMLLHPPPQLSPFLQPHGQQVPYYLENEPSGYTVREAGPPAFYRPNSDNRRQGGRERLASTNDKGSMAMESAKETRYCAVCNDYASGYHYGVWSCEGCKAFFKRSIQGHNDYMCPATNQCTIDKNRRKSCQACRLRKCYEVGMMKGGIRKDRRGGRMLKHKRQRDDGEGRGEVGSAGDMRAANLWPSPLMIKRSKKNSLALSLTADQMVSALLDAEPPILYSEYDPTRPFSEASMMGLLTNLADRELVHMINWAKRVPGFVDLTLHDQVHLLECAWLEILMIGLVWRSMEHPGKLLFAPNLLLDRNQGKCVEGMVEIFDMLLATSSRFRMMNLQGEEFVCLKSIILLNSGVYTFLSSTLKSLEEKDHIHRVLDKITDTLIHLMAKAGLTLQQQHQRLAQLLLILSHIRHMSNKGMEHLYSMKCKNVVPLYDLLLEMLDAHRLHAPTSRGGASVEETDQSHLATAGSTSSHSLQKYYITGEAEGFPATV
# In short: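 Quantitative HTS confirmation: compounds titrated at 15 concentrations onto estrogen-deprived VM7Luc4E2 cells carrying a four-ERE luciferase construct, with ICI-182,780 present at 10.0nM final. Signal is luminescence after 22hr exposure.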
# [7] = qHTS assay to identify small molecule antagonists of the estrogen receptor beta (ER-beta) signaling pathway - cell viability counter screen (AID 1259382; active = well fitted curve in the direction sought with a large enough effect in the repeat runs; an effect the other way counts as inactive or inconclusive; note: nearly all actives have a fitted effect of over 55% in size; note: potency is the fitted concentration of half-maximal effect)
# In short: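 Readout: luminescence, CellTiter-Glo, same wells as bla assay. System: ER-beta-UAS-bla GripTite HEK293T, 2% charcoal-stripped FBS. Exposure: compounds plus 1nM 17-beta-estradiol, 16 hr, 37C.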
# [8] = qHTS assay to identify small molecule agonists or antagonists of the thyroid stimulating hormone receptor (TSHR) signaling pathway - wild type cell line counter screen (AID 1259384)
# In short: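 Wild-type HEK293 cells were plated 18 h at 37 C/5% CO2, pin-dosed with compound plus Ro20-1724 medium, held 30 min at room temperature, then given cAMP-d2 and anti-cAMP-cryptate; fluorescence was read after 1 h. Fifteen concentrations, triplicate.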
# [9] = target: Thyrotropin receptor (Homo sapiens) (UniProt P16473); assay: qHTS assay to identify small molecule antagonists of the thyroid stimulating hormone receptor (TSHR) signaling pathway (AID 1259385); note: nearly all actives have a fitted effect of over 20% in size; note: potency is the fitted concentration of half-maximal effect
# Thyrotropin receptor (Homo sapiens), sequence (P16473 whole entry, looked up): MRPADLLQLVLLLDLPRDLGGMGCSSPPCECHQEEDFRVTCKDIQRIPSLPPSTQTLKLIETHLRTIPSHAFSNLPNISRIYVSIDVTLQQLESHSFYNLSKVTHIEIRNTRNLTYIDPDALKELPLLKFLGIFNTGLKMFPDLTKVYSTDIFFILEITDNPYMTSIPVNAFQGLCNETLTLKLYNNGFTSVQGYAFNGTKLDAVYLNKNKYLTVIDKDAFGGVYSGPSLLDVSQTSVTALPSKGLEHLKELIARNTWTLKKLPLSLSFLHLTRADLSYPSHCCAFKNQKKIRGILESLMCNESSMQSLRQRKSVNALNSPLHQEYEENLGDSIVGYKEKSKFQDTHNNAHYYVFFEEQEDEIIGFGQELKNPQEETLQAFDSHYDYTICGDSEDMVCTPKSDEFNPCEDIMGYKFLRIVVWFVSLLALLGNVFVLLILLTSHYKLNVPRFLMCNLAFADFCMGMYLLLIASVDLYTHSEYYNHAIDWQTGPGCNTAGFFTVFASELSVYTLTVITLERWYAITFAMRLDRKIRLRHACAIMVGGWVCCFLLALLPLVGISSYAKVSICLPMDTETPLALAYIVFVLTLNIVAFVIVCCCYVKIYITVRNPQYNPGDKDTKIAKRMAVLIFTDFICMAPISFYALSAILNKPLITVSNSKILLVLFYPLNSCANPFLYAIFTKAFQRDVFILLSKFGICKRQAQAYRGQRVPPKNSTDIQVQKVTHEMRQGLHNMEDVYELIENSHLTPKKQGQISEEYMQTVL
# In short: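 TSHR-HEK293 cells were plated and held 18 h at 37C/5% CO2, then given compound plus Ro20-1724 and stimulated with TSH at 1.5 ng/mL final. After 30 min at room temperature, cAMP was detected with cAMP-d2/anti-cAMP-cryptate (1 h) by fluorescence.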
# [10] = target: Androgen receptor (Homo sapiens) (UniProt P10275); assay: qHTS assay to identify small molecule agonists of the androgen receptor (AR) signaling pathway in the presence of an antagonist (AID 1259381); note: nearly all actives have a fitted effect of over 15% in size
# Androgen receptor (Homo sapiens), sequence (P10275 whole entry, looked up): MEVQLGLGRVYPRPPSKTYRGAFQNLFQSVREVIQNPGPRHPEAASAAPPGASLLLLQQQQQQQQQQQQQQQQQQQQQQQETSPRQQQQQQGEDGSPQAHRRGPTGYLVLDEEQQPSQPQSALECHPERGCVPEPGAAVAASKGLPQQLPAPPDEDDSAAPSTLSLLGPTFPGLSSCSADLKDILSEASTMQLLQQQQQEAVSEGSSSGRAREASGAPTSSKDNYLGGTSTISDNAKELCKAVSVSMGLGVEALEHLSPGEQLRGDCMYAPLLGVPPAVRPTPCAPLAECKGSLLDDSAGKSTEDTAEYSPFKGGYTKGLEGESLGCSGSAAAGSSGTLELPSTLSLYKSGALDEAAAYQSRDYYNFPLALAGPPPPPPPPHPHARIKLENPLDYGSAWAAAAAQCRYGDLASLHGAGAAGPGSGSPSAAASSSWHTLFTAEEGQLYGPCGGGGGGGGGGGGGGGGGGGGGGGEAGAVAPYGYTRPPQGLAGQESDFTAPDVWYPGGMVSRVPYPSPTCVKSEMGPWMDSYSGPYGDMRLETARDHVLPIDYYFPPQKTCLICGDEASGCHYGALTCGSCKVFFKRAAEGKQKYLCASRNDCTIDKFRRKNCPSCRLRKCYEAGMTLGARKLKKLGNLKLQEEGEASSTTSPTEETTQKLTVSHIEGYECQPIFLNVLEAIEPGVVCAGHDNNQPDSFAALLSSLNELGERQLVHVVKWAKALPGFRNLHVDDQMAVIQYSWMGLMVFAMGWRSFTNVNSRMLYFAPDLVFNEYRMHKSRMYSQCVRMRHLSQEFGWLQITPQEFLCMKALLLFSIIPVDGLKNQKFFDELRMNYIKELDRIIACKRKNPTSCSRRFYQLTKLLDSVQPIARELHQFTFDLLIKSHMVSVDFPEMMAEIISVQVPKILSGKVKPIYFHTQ
# In short: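 Luminescent ONE-Glo read, 30min at room temperature, follows 16hr compound exposure (15 concentrations) of MDA-kb2 cells at 37C, 0% CO2, with nilutamide added at 3.0uM final.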
SMILES,Potency [1],Potency [2],Potency [3],Potency [4],Potency [5],Potency [6],Potency [7],Potency [8],Potency [9],outcome [10]
CCCCOC(=O)COC(=O)c1ccccc1C(=O)OCCCC,inactive,inactive,inactive,inactive,inactive,inactive,–,–,–,–
Brc1ccc(Br)cc1,inactive and 54.5 µM (active),inactive,inactive,inactive,inactive,–,inactive,inactive,inactive,–
Clc1ccccc1-c1nnc(-c2ccccc2Cl)nn1,inactive,inactive,inactive,inactive,inactive,inactive,–,inactive,inactive,–
CN(C)P(=O)(N(C)C)N(C)C,inactive,inactive,inactive,inactive,inactive,inactive,inactive,–,inactive,–
O=C(O)CF,inactive,inactive,inactive,inactive,inactive,inactive,inactive,–,inactive,–
CCNc1nc(Cl)nc(NC(C)(C)C#N)n1,0.685 µM (active),inactive,inactive,inactive,inactive,–,inactive,inactive,inactive,–
c1ccc2c(c1)Nc1ccccc1S2,inactive,inactive,inactive,inactive,inactive,inactive,inactive,–,–,–
COc1ccc(CO)cc1,inactive,inactive,inactive,inactive,inactive,–,inactive,inactive,inactive,–
COc1ccc(O)c(C(C)(C)C)c1,inactive,inactive,inactive,inactive,inactive,inactive,–,inactive,inactive,–
Cc1cccc(N=Nc2ccc(N(C)C)cc2)c1,inactive,inactive,inactive,39.2 µM (active) and 30.6 µM (active),31.2 µM (active),247 nM (active) and 273 nM (active),–,inactive,inactive,–
CC1(C)Cc2cccc(O)c2O1,inactive,inactive,inactive,inactive,inactive,inactive,inactive,inactive,inactive,–
CCCCSP(=O)(SCCCC)SCCCC,inactive,inactive,inactive,inactive,inactive,–,inactive,–,–,–
Cc1ccc([N+](=O)[O-])cc1,inactive,inactive,inactive,inactive,inactive,inactive,inactive,–,inactive,–
OC(c1ccc(Cl)cc1)(c1cncnc1)c1ccccc1Cl (stereo not drawn),inactive,inactive,24.3 µM (active),24.8 µM (active) and inactive,49.4 µM (active),inactive,62.2 µM (active) and inactive,–,–,–
CC1=C(C(=O)Nc2ccccc2)SCCO1,inactive,inactive,inactive,inactive,inactive,inactive,inactive,inactive,inactive,inactive
ClCc1ccccn1,inactive,inactive,inactive,inactive,inactive,inactive,inactive,–,inactive,–
N#Cc1nn(-c2c(Cl)cc(C(F)(F)F)cc2Cl)c(N)c1S(=O)C(F)(F)F (stereo not drawn),inactive and 29.8 µM (active),inactive,23.7 µM (active),61.5 µM (active) and inactive,inactive,inactive,–,inactive,inactive,inactive
CCN(CC)C(=O)C(C)Oc1cccc2ccccc12 (stereo not drawn),inactive,inactive,inactive,inactive,inactive,inactive,–,–,inactive,–
C=CC(Cl)CCl (stereo not drawn),inactive,inactive,inactive,inactive,inactive,–,inactive,inactive,inactive,inactive
Oc1ccc(Cl)cc1Cl,inactive,inactive,inactive,inactive,inactive,inactive,inactive,–,–,–
CCOS(=O)(=O)OCC,inactive,inactive,inactive,inactive,inactive,inactive,inactive,inactive,inactive,–
O=P(OCCCl)(OCCCl)OCCCl,inactive,inactive,inactive,inactive,–,–,–,–,–,–
O=[N+]([O-])/N=C1\NCCN1Cc1ccc(Cl)nc1,inactive,inactive,inactive,inactive,inactive,inactive,inactive,inactive,inactive,inactive
Clc1cccc(C(Cl)(Cl)Cl)n1,inactive,inactive,inactive,inactive,inactive,inactive,inactive,–,inactive,inactive

SMILES,Potency [1],Potency [2],Potency [3],Potency [4],Potency [5],Potency [6],Potency [7],Potency [8],Potency [9],outcome [10]
CC1(C)C(C(=O)OC(C#N)c2cccc(Oc3ccccc3)c2)C1(C)C (stereo not drawn),13.8 µM (active),inactive,48.9 µM (active),inactive,inactive,inactive,–,inactive,61.6 µM (active),–
O=NN1CCOCC1,inactive,inactive,inactive,inactive,inactive,inactive,inactive,–,inactive,–
COP(=O)(NC(C)=O)SC (stereo not drawn),27.3 µM (active) and inactive,inactive,inactive,inactive,inactive,–,inactive,–,–,–
ClC(Cl)(Cl)c1ccccc1,inactive,inactive,inactive,inactive,inactive,inactive,inactive,inactive,inactive,–
COC(=O)Nc1nc2ccccc2[nH]1,24.3 µM (active) and inactive,inactive,inactive,inactive,inactive,–,inactive,–,inactive,inactive
N#Cc1cccnc1,inactive,inactive,inactive,inactive,inactive,inactive,–,–,inactive,–
OCCOCCO,4.46 µM (active) and inactive,inactive,inactive,inactive,inactive,inactive,–,–,–,–
CCOP(=S)(OCC)OP(=S)(OCC)OCC,inactive,inactive,inactive,inactive,inactive,–,inactive,inactive,inactive,inactive
CN(C)c1ccccc1,inactive,inactive,inactive,inactive,inactive,–,inactive,–,inactive,–
CC(C)=CC1C(C(=O)OCc2cccc(Oc3ccccc3)c2)C1(C)C (stereo not drawn),inactive,inactive,inactive,inactive,inactive,inactive,inactive,inactive,inactive,–
Cn1c(-c2ccccc2)cc(-c2ccccc2)[n+]1C,306 nM (active) and inactive,inactive,inactive,24.3 µM (active) and 19.3 µM (active),inactive,inactive,inactive,–,inactive,–
CCCCCCCCCc1ccc(O)cc1,30.9 µM (active) and 43.3 µM (active),inactive,19.5 µM (active),inactive,13.8 µM (active) and 43.3 µM (active),inactive,–,–,inactive,–
CNC(=O)CSP(=S)(OC)OC,14.1 µM (active) and inactive,inactive,inactive,inactive,inactive,inactive,inactive,–,inactive,–
CCOC(=O)c1ccccc1N,inactive,inactive,inactive,inactive,inactive,inactive,–,–,inactive,–
Clc1cccc(Cl)c1,inactive,inactive,inactive,inactive,–,–,inactive,inactive,inactive,–
CNC(=O)Oc1cccc2c1OC(C)(C)C2,inactive,–,inactive,inactive,–,inactive,inactive,–,inactive,inactive
Nc1ncn[nH]1,inactive,inactive,inactive,inactive,inactive,–,–,inactive,inactive,–
CN(C)c1nc(=O)n(C2CCCCC2)c(=O)n1C,inactive,inactive,inactive,inactive,–,inactive,inactive,–,inactive,–
CC(C)COC(=O)c1ccccc1C(=O)OCC(C)C,inactive,inactive,inactive,inactive,inactive,inactive,–,–,inactive,–
CC(O)CN(CC(C)O)CC(C)O (stereo not drawn),inactive,inactive,inactive,inactive,–,–,inactive,inactive,inactive,–
Oc1ccc(Cl)cc1Cc1ccccc1,13.7 µM (active) and 24.6 µM (active),–,inactive,inactive,54.5 µM (active) and 27.6 µM (active),–,48.6 µM (active) and 52.1 µM (active),inactive,inactive and 55.1 µM (active),inactive
COc1ccc(C=O)cc1OC,24.6 µM (active),inactive,inactive,inactive,–,inactive,–,–,–,–
O=[N+]([O-])c1ccc(Nc2ccccc2)cc1,17.2 µM (active),inactive,–,30.9 µM (active) and 30.6 µM (active),inactive,inactive,–,inactive,inactive,–
